An excerpt weighted towards active compounds, which were near 1.8% of everything screened.
PP1 counter: PP1-alpha phosphatase inhibitors, primary screen, counter-screen for PP5 inhibitor project, biochemical, fluorescence, OMFP substrate, single point; purified PP1alpha; inhibition, % at 6.7 µM; hit rate 0.9% among 320,000;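 active = inhibition above the mean inhibition of all tested compounds plus 3 SD, computed separately for each screening campaign, cut at about 15% in these data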
PME-1 inh: PME-1 inhibitors via competitive probe labeling, primary screen, biochemical, fluorescence polarization, FP-Rh probe, HTS | AID 2130, 2009 | recombinant PME-1 | inhibition, % at 5.9 µM | hit rate 0.53% among 320,000;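 active = inhibition above the campaign mean of all compounds plus 3 SD, cut at about 26% in these data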;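 also: competitive labeling of PME-1 active site by serine hydrolase directed probe; 0% = PME-1 with DMSO and 100% = wells lacking PME-1 enzyme; inhibitors block probe labeling so polarization falls and inhibition rises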
PP5 primary: PP5 phosphatase inhibitors, primary screen, biochemical, fluorescence | Serine/threonine-protein phosphatase 5 (Homo sapiens), P53041 | purified PP5c, OMFP substrate fluorescence | inhibition, % at 6.7 µM | hit rate 0.18% among 320,000;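 active = inhibition above the campaign's mean inhibition across all tested compounds plus 3 SD, cut at about 9.5% in these data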;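 also: 0% = DMSO only and 100% = 100 µM cantharidin control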
LYPLA2 inh: LYPLA2 inhibitors, primary screen, counter-screen for PME1 inhibitor project, biochemical, fluorescence polarization, FP-Rh probe ABPP; AID 2177, 2009; inhibition, % at 5.9 µM; Acyl-protein thioesterase 2 (Homo sapiens), O95372; recombinant LYPLA2; hit rate 0.38% among 320,000;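 active = inhibition above the screen-wide mean plus 3 SD, limit set per campaign, cut at about 26% in these data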;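 also: 0% = LYPLA2 with DMSO and 100% = wells lacking LYPLA2 enzyme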
Target sequence (O95372 whole entry, looked up): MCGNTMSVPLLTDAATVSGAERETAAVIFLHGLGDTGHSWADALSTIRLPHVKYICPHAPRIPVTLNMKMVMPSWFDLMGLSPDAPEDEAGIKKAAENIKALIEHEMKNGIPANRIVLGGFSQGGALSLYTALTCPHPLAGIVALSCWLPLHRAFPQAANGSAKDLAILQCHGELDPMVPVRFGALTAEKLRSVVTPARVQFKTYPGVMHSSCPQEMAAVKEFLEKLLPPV
Fam108B counter: mouse Fam108B serine hydrolase inhibitors, primary screen, counter-screen for RBBP9 inhibitor project, biochemical, fluorescence polarization | recombinant Fam108B, FP-Rh probe fluorescence polarization | inhibition, % at 9.51 µM | hit rate 0.33% among 300,000 | AID 1947, 2009;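 active = inhibition above the screen mean inhibition plus 3 SD, computed separately per campaign, cut at about 18% in these data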;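 also: inhibitors lower polarization as less probe binds the enzyme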
LYPLA1 inh: LYPLA1 inhibitors, primary screen, counter-screen for PME1 inhibitor project, biochemical, fluorescence polarization, FP-Rh probe ABPP | Acyl-protein thioesterase 1 (Homo sapiens), O75608 | recombinant LYPLA1 | inhibition, % at 5.9 µM | hit rate 0.16% among 320,000;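 active = inhibition above the mean of all tested compounds plus 3 SD, set per campaign, cut at about 14% in these data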;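 also: inhibitors block serine hydrolase probe labeling of LYPLA1 so polarization falls; 0% = enzyme with DMSO and 100% = wells lacking LYPLA1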
PP1 inh confirm: PP1 phosphatase inhibitors, confirmation, biochemical, fluorescence, OMFP substrate, triplicate; inhibition, % at 6.7 µM; purified PP1alpha; shares compounds with PP1 counter; hit rate 52% among 1,900;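 active = mean PP1 inhibition above a set limit taken from the earlier primary screen, cut at about 15% in these data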
PP5 counter: PP5 phosphatase inhibition by PP1 hits, confirmation, counter-screen for PP1 inhibitor project, biochemical, fluorescence, triplicate. AID 2360, 2010. shares compounds with PP1 counter. inhibition, % at 6.7 µM. hit rate 4% among 1,900. purified PP5c, OMFP fluorescence;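 active = mean PP5 inhibition over triplicate wells above about 9.5% taken from the earlier PP1 screen, limit read from the data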
* hit, by the source's call; / = not tested or not shown.

SMILES	PP1 counter	PME-1 inh	PP5 primary	LYPLA2 inh	Fam108B counter	LYPLA1 inh	PP1 inh confirm	PP5 counter
CCOc1ccc(CCNC(=O)COC(=O)c2cc(=O)[nH]c3ccccc23)cc1OCC	-8	-3	-5	-6	-2	-4	/	/
O=C(Nc1cccc(O)c1)C(Cc1ccccc1)N1C(=O)c2cccc3cccc(c23)C1=O (stereo unspecified)	19*	-15	1	-13	-21	-10	29*	1
O=C(O)C1CCN(S(=O)(=O)c2ccc(N3CCCC3C(=O)O)c([N+](=O)[O-])c2)CC1 (stereo unspecified)	-13	-6	-5	-2	-4	-1	/	/
COc1ccc(-n2c(Cn3c(=O)sc4ccccc43)nnc2SCC(=O)N2CCCC2)cc1	38*	-3	1	-5	0	3	-5	-6
COc1ccc(C)cc1NC(=O)CN1CCN(S(=O)(=O)c2ccc3ccccc3c2)CC1	10	5	3	-2	/	-5	/	/
CCOc1ccc(NC(=S)NC(=O)c2c(Cl)cnn2CC)c([N+](=O)[O-])c1	3	-1	3	-3	0	0	/	/
CCOc1ccc(N=C2NC(=O)/C(=C/C(=O)OC)S2)cc1	0	-3	0	1	1	1	/	/
O=C(Nc1cccc(-c2cn3ccccc3n2)c1)c1cc2ccccc2oc1=O	24*	-18	2	-1	-11	3	28*	-4
COc1cccc(-c2cc3nc(-c4ccccc4)cc(=O)n3[nH]2)c1	21*	-36	2	0	7	0	23*	1
COc1ccccc1NC(=O)C(C)OC(=O)CCC1CCCCC1 (stereo unspecified)	0	-4	1	1	-4	2	/	/
COc1ccc(Nc2nc(Nc3ccc(OC)cc3)nc(-n3[nH]c(=O)c(C)c3C)n2)cc1	23*	2	1	3	4	-2	23*	-1
CCOc1ccc(-c2cc(C(=O)NCCCn3ccnc3)c3cc(Br)ccc3n2)cc1	21*	-6	4	2	-5	-3	6	1
O=C(NCc1ccc(Cl)cc1)c1cc(-c2cccs2)on1	21*	-4	0	0	-5	-1	25*	-3
COc1cnc(-c2ccccn2)nc1NC(C)C	4	0	1	-3	-4	-1	/	/
CCOC(=O)CCNC(=O)N1CCCC(N2CCN(c3ccc(OC)cc3)CC2)C1 (stereo unspecified)	-2	1	2	0	0	3	/	/
Cc1cc(C)n(C(=O)N(c2ccccc2)c2ccccc2)n1	0	-1	0	3	0	-1	/	/
CCN(c1ccccc1)S(=O)(=O)c1ccc(C(=O)Nc2nnc(CSC)o2)cc1	38*	-1	4	10	0	2	28*	2
COc1ccccc1Sc1nc(-c2ccccn2)ncc1OC	44*	-7	4	-3	1	0	46*	-6
O=C1CCC([N+](=O)[O-])C(c2ccccc2C(F)(F)F)N1 (stereo unspecified)	-4	-3	-1	4	-1	3	/	/

High-throughput results from PubChem.
